Results as given in ChEMBL document CHEMBL3433997, “St. Jude Leishmania screening dataset” (2016).

Legend:
Type in all cases: functional
[1] = molecular target: Solute carrier family 2, facilitated glucose transporter member 1 (Homo sapiens) (UniProt P11166); assay: ST_JUDE_LEISH: Cytotoxicity at 2uM final concentration against transgenic Leishmania Mexicana promastigotes LmGLUT1 that are glucose transport deficient and complemented with the human glucose transporter GLUT1. Activity is measured by DNA content using SYBR green in vitro
Solute carrier family 2, facilitated glucose transporter member 1 (Homo sapiens), sequence (P11166 whole entry): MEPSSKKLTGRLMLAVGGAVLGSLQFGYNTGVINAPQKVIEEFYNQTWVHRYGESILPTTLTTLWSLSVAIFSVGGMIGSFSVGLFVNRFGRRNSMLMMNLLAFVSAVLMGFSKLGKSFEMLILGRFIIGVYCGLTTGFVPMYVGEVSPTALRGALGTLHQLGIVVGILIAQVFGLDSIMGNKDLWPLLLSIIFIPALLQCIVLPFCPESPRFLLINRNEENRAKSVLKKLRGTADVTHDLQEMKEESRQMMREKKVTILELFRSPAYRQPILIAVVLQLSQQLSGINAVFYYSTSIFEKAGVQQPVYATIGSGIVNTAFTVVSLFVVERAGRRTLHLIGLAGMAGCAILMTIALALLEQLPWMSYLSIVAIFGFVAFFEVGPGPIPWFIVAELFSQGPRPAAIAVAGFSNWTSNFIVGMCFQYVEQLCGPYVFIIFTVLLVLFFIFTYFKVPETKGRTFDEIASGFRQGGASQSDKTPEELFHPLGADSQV

[2] = molecular target: Hexose transporter 1 (Plasmodium falciparum) (UniProt O97467); assay: ST_JUDE_LEISH: Cytotoxicity at 2uM final concentration against transgenic Leishmania Mexicana promastigotes LmPfHT that are glucose transport deficient and complemented with the Plasmodium falciparum hexose transporter. Activity is measured by DNA content using SYBR green in vitro
[3] = molecular target: Glucose transporter (Leishmania mexicana) (UniProt O61059); assay: ST_JUDE_LEISH: Cytotoxicity at 2uM final concentration against transgenic Leishmania Mexicana promastigotes LmGT2 that are glucose transport deficient and complemented with the L. Mexicana glucose transporter 2. Activity is measured by DNA content using SYBR green in vitro

SMILES	inhibition [1] [%]	inhibition [2] [%]	inhibition [3] [%]
CCN(CC)CCNc1ccnc2[nH]c3ccc(C)cc3c12	0.06	0.18	0.34
O=C(CN1CCN(C(=O)c2ccco2)CC1)Nc1ccccc1Br	-1.39	-1.64	-3.97
COc1ccc(CN2CCC(NCc3cccc(-n4ccnc4)c3)CC2)cc1	3.99	3.17	2.72
FC(F)(F)c1ccc2[nH]c(-c3cccc(-c4ccc(CNCCc5ccncc5)cc4)c3)nc2c1	1.9	0.52	-0.21
Cc1ccc(OCC2CCN(c3ncc(C(=O)NC4CC4)cc3Cl)CC2)cc1	-0.74	-2.55	0.52
CC(=O)Nc1cccc(Nc2nccc(Nc3ccc(Oc4ccccc4)cc3)n2)c1	1.64	2.76	-0.82
CN(C)CCC1CCN(CCS(=O)(=O)c2cccc(Nc3ccc(-c4ccsc4)cn3)c2)CC1	-0.36	0.82	1.59
O=C(NC1CCCCC1)N(Cc1ccc(-c2cccc(CNCc3ccc4c(c3)OCO4)c2)cc1)C1CCN(Cc2ccccc2)CC1	2.19	1.74	0.81
Fc1ccc2[nH]c(-c3cccc(-c4cccc(CN5CCN(c6ccncc6)CC5)c4)c3)nc2c1	0.24	1.73	0.3
CC(C)(CNCc1cc(Cl)cc(Cl)c1)c1nc(-c2ccnc(N)n2)c(-c2ccc(Cl)c(O)c2)[nH]1	-0.09	0.95	2.11
Clc1ccc(-c2csc3ncnc(Cl)c23)cc1	4.6	0.54	4.02
Cc1nnc(-c2ccc3ccccc3c2)c2cn(-c3cccc([N+](=O)[O-])c3)nc12	5.1	3.95	3.91
COc1ccc2ncc(F)c([C@@H](O)CN3CCC(NCc4cc(C#N)c5c(c4)CCO5)CC3)c2n1	3.43	3.05	0.58
CCC(C)NC(=O)CN1CN(c2ccccc2)C2(CCN(C(=O)c3ccc(C(C)(C)C)cc3)CC2)C1=O (stereo not drawn)	3.34	2.77	1.7
Cc1cc2nc(-c3ccc(/C=C/C(=O)NCCc4ccccc4)cc3)[nH]c2cc1C	1.09	0.54	0.56
Cc1cc(N[C@@H](CC(C)C)C(=O)Nc2ccccc2)nc(NCC2CCCCC2)n1	10.2	9.8	5.12
Cc1cccc2nc(-c3ccc(-c4ccc(C(=O)NCCc5cn(C)cn5)cc4)s3)[nH]c12	4.34	5.34	2.6
Cc1ccc(NC(=O)Nc2ccc(Cl)c(C(F)(F)F)c2)cc1-c1ccc(C(=O)NCCN2CCOCC2)cc1	8.1	5.32	5.24
Cn1ncc2c3c(CCN4CCC(NCc5cc6c(cn5)OCC6)CC4)c(Cl)cnc3ccc21	0.52	0.99	0.05
CNC(=O)c1ccccc1Nc1nc(Nc2cccc(CS(C)(=O)=O)c2)ncc1C	3.44	11.9	8.04
CCCCNC[C@@H](O)[C@H](Cc1ccccc1)NC(=O)c1cc2c3c(c1)c(CC)cn3CCS(=O)(=O)N2C	2.53	4.07	2.04
Cc1ccc2c(c1)NCC21CCN(C[C@@H](O)C2CCN(c3cc(C#N)ccn3)CC2)CC1C (stereo partly drawn)	-1.68	0	-3.72
CC(=O)Nc1ccc(C(=O)Nc2cccc(-c3cccc(-c4nc5cc(C(F)(F)F)ccc5[nH]4)c3)c2)cn1	-0.64	-2.32	-1.64
CN1CCN(CCCN(Cc2ccc(-c3cccc(CNC4CCCC4)c3)cc2)C(=O)/C=C/c2ccccc2)CC1	10.2	9.42	6.94

SMILES	inhibition [1] [%]	inhibition [2] [%]	inhibition [3] [%]
N#Cc1ccc2c(c1)CCN(CCC1CCC(NC(=O)c3cc4ccc(Cl)cc4[nH]3)CC1)C2 (stereo not drawn)	1.73	-0.22	-0.76
Cc1cc(Nc2ccc(C(C)(C)C)cc2)c2[nH]ncc2n1	16.1	26.2	4.28
c1cncc(Oc2ccc(Nc3ccnc4cc(-c5cccc(CN6CCCCC6)c5)ccc34)cc2)c1	3.68	2.51	2.68
CCCOc1ccc(CCNCCCCNCCc2ccc(OCCC)c3ccccc23)c2ccccc12	101	99.1	105
CCN(CCCN1CCCCC1)c1cc(C)nc(Nc2ccc(C)cc2Br)n1	4.17	4.38	4.15
CC(=NNC(S)=Nc1ccccc1Cl)c1ccccn1	18.6	19.6	12.2
c1cc2[nH]c(CCCCc3nc4cc(C5=N[C@H]6CCCC[C@H]6N5)ccc4[nH]3)nc2cc1C1=N[C@H]2CCCC[C@H]2N1	10.1	9.08	8.87
COc1ccc(CNCc2cccc(-c3ccc(-c4nc5cc(C(F)(F)F)ccc5[nH]4)cc3)c2)cc1	7.79	6.65	6
OC(CNCc1ccccc1OCc1ccccc1)c1cccc(C(F)(F)F)c1 (stereo not drawn)	15.1	11.6	10.8
Cc1nc(-c2cccc(Nc3nccc(NCC(O)c4ccccc4)n3)c2)cs1 (stereo not drawn)	1.43	0.76	2.14
CC(Cc1ccc(C(=O)OCCOC(=O)c2ccc(CC(C)NCC(O)c3cccc(C(F)(F)F)c3)cc2)cc1)NCC(O)c1cccc(C(F)(F)F)c1 (stereo not drawn)	1.7	-0.31	2.65
Cc1cccc2nc(-c3ccc(-c4ccc(CNC(C)C)cc4)cc3)[nH]c12	21.6	25.1	15.7
Cc1cc(-c2nc3cncc(-c4cccc(CN5CCCC5Cc5cccnc5)c4)c3n2C)nn1C (stereo not drawn)	-1.04	-2.01	-0.34
COc1cc(OC)c(NC(=O)C2c3ccccc3C(=O)N(C)C2c2cccs2)cc1Cl (stereo not drawn)	2.2	5.87	5.98
CCCn1c(=N)c(C(=O)NCCc2ccccc2)cc2c(=O)n3cccc(C)c3nc21	5.16	7.01	2.32
Cc1ccoc1C(=O)Nc1cccc(-c2cccc(-c3nc4cc(C(F)(F)F)ccc4[nH]3)c2)c1	3.75	1.86	-0.44
COc1ccc(C=NN=c2cc[nH]c3ccccc23)c2ccccc12	2.52	7.49	5.88
CCc1cn(CCS(C)(=O)=O)c2ccc(C(=O)N[C@@H](Cc3ccccc3)[C@H](O)CNC(C)(C)CCCC(C)C)cc12	5.26	4.33	6.22
CC(=O)Nc1ncc(C(=O)Nc2cccc(-c3cccc(-c4nc5ccccc5[nH]4)c3)c2)s1	1.58	1.44	6.64
Cc1ccc(C(=O)Nc2ccc(C)c(OC3CCN(CCC(C)C)C3)c2)cc1 (stereo not drawn)	8.1	8.98	5.85
c1ccc2ncc(CNCCCCCCCCNCc3cnc4ccccc4c3)cc2c1	-0.67	-0.08	0.09
COc1ccc2nccc([C@@H](O)CN3CCC(NCCOc4cccc(C(F)(F)F)c4)CC3)c2c1	9.63	12.5	0.73
Clc1cc2c(Nc3ccc(Oc4ccccc4)cc3)ccnc2cc1-c1ccc(CNCCN2CCOCC2)o1	-1.44	-0.57	-0.03
CC(C)C[C@H](NC(=O)c1cc2ccccc2s1)C(=O)N[C@H]1CCN(Cc2ccc(OCCCN(C)C)c(Cl)c2)C1	3.21	2.95	1.32

SMILES	inhibition [1] [%]	inhibition [2] [%]	inhibition [3] [%]
O=C(/C=C/c1ccc(Cl)c(Cl)c1)NCCCCCN1CCC(NC(=O)c2ccc(F)c(F)c2)CC1	3.18	5.17	6.18
Cc1cccc(Nc2nc(C)cc(N3CCCN(CC4CCCCC4)CC3)n2)c1	-2.84	1.98	-0.15
COc1ccc(CCN(C)CCOc2ccc(NC(=O)c3cccc4cc5ccccc5nc34)cc2)cc1OC	2.4	1.69	1.88
CCN(CC)CCN(Cc1ccc(-c2ccc(C(F)(F)F)cc2)cc1)C(=O)Cn1c(CCc2cccc(C#N)c2)nc(=O)c2ccccc21	2.68	1.83	2.44
Cc1nc(-c2ccc(-c3ccc(C(=O)Nc4ccc(I)c(OCC5CCCN5C)c4)cc3)c(C)c2)no1 (stereo not drawn)	9.63	7.75	5.6
COc1ccc(-c2cnc(N)c(-c3ccc(O)c(OC)c3)c2)cn1	0.58	0.38	1.13
O=C(Nc1cccc(CN2CCCN(Cc3ccc4c(c3)OCO4)CC2)c1)c1ccc(Cl)c(Cl)c1	6.43	5.95	8.61
CCOc1cc(/C=N/Nc2nc3ccccc3[nH]2)ccc1OCc1ccc([N+](=O)[O-])cc1	5.62	4.53	4.41
O=C(Nc1ccc(C(F)(F)F)cc1)NC1CCN(c2ccnc3cc(Cl)ccc23)CC1	6.47	6.26	4.68
CC(C)(C)c1ccc(N2C(N)=NC(N)=NC2(C)C)cc1Cl	9.03	7.39	5.67
COc1cc(C)nc2ccc(NC(=O)c3cc(C(F)(F)F)cc(C(F)(F)F)c3)cc12	16.3	12.8	10.1
O=C(Nc1ccccc1)N(Cc1ccc(-c2cccc(CNC3CCCC3)c2)cc1)C1CCN(Cc2ccccc2)CC1	0.97	1.4	1.42
CCCC(CNCc1cccc(C)c1)CNc1cc(=O)c2ccccc2[nH]1 (stereo not drawn)	10.9	11.9	11.9
Cc1cc(=NN=Cc2ccccc2Cl)c2ccccc2[nH]1	8.12	8.36	5.86
CO/C(=C\C=C\c1cc2cc(Cl)c(Cl)cc2[nH]1)C(=O)NC1CC(C)N(C)C(C)C1 (stereo not drawn)	-2.9	-0.97	-1.43
O=C(C=Cc1ccc(Cl)c(Cl)c1)NCCCCCN1CCCC(CCCNC(=O)c2cccs2)C1 (stereo not drawn)	6.06	3.58	5.16
C=Cc1ccc(-c2c(C)[nH]c(C)c(Br)c2=O)cc1	0.56	1.38	-0.92
CCc1cccc2c(C#N)cn(CC(=O)NCCc3ccccc3)c12	6.99	9.88	9.25
O=c1nc(C=Cc2ccc(Br)cc2)oc2ccccc12	3.24	2.44	3.63
COCCCN=C(S)NN=C(C)c1ccccn1	0.61	-0.03	0
N#Cc1ccc(N(CCNS(=O)(=O)c2cc(Br)c(Cl)s2)Cc2ccccc2C(F)(F)F)cc1C(F)(F)F	3.37	0.82	1.55
COc1ccc2c(NN=Cc3cccnc3)ccnc2c1	0.4	2.02	-0.33
O=C(Nc1ccc2oc(-c3ccc(Cl)cc3Cl)nc2c1)c1ccc([N+](=O)[O-])o1	88.9	54.3	11
